The record followed here is the supplement of paper PMC6555819.

In the experiment the test system is VDR:RXRa (NR concentration 270 nM, RXRa partner concentration 90 nM). The experiment is described as follows: PBM binding z-score (relative to random genomic background probes); higher = stronger binding; sequences stand for … in GC…GCGATTGACAGCGTAGAATGAAGG
Here is the method:
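Protein-binding microarray (Agilent 4x180K custom design, double-stranded 60-nt probes: 5' GC cap, 34-nt variable region, 24-nt constant primer region; full probe sequence given). Purified or IVT nuclear receptor:RXRα heterodimers (3:1 NR:RXRα, mostly 270:90 nM) or homodimers were incubated for 1 h in PBS with 2% milk and no ligand, then detected with Alexa488 antibodies. Fluorescence from o1-orientation probes (~5 replicates averaged) was converted to z-scores against 500 random hg19 background probes. Variable regions are seed direct-repeat (DR0–DR5) sites, all their single-nucleotide variants and half-site ablations.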
Take GTACGAAGGTGAATAGGTCGTTGATGAGTAGGCG: the PBM binding z-score worked out at 0.73. CGAACTAGGTCATCCAGGACGGTGAATACATTGA: the PBM binding z-score was determined as 3.72. Regarding CCAGACAGGTGAGAGGGTAACTCAGCCTCGATTA, the PBM binding z-score is -0.0785. CGTCCAAGGTCAGAGAAGTCAGTGAATGCCGAGT showed a PBM binding z-score of 3.15. The figure for TGTCAAAGTTCAAAGTTAACGTAAGTATCCACAC is 4.57; for TCATATAGGTAAATACTAGGTGAAAGTCCGATCT it is 1.19; for CCTATCAGGCCAGGGTCACTCAAGCATTTCGCTT it is 2.73. In turn, CGTCCAAGGTCAGAGACGTCAGTGAATGCCGAGT yielded a PBM binding z-score of 2.76.

Sequence ATCTCTAGGTAACCAAGTTCAGTGTATGCCGAAC had a PBM binding z-score of 3.91.

In turn, GATACAGGGTCACCTAGAGGCCAGAGTATGGAAA yielded a PBM binding z-score of 4.76. Regarding CCAACTGGGGCATAAGGTTACCATAAGCCAGCCC, the PBM binding z-score is 0.316. Turning to CAGCCTAGGTCGGGGCCAGTATAGGAGGAACGTT, the PBM binding z-score was -0.53. TAGCCTAGGTGATGGGCCAGTATACCACGCGAAC yielded a PBM binding z-score of -0.726. The figure for TAGCCTAGGTCAGATCGGGCCGGTATACGCTATA is 0.236. In turn, ACAGACAGGTGAGTGAAGGTAACACAGCTGGACG displayed a PBM binding z-score of -0.0356. The figure for AGTCAAAGTTCACTCGGTAACGTAAGATTCAGCT is 4.31; for AGTCAAAGTTCACTAGGTAACGTACGATTCAGCT it is 4.24. The sequence TCCTATAGGTAATACAGGTGAAAGTCGGCATCTA showed a PBM binding z-score of 0.718. As for CCTATAAGTTGACCATAAGGGCAACCGAAGCTCG, the PBM binding z-score came to 1.06. Regarding TCTCGGAGGACACGAAGATCAGAGCTTTCCAGAG, the PBM binding z-score is -0.165. Sequence TCTAGCAGGCCAGAGGGTCACTAAAGAGGTACGG had a PBM binding z-score of 1.24. ATCGAAAGGTCGAAGGTGAATATACCCACCCGAA came in with a PBM binding z-score of 3.08. In turn, CCAACTAGGTCAAGGTCAAAGTCGGTTTGTGCCA showed a PBM binding z-score of 5.14. CGTCCAAGGTCATAGGAGGTCAGTAAAGACAGAT: the PBM binding z-score worked out at 6.61. Turning to TCATATAGGTAAATGCTAGGTGAAAGGCCGATCT, the PBM binding z-score is 0.727.

ATTGAAAGGTCGAGGTGAGTATAGAGAAAGGGAA displayed a PBM binding z-score of 2.87. In turn, TCGAGTGGGTTAGGGGCATTCAGAATGGCGTCGA displayed a PBM binding z-score of 1.04.

The sequence TTACCAGGGTGAAAGGTCGTTGATGCACGCCTTG yielded a PBM binding z-score of 3.28. Sequence GCTCGGAAGACAAGGTCAGAGCTTTGTCCGTAGA showed a PBM binding z-score of 0.859.

GCTGCTAGGTCAACTGATGATCAGCTAAAGCTCG had a PBM binding z-score of 1.38. In the case of TCTTGTAGATCAATAGAGGTTAAGAATGTGCGCT, the PBM binding z-score worked out at 1.27. To CGTCCAAGGTCATCAGGTCAGTGAAAGCGACGTG belongs 5.43; to GATACAGTGTCAGCTAGAGGCCAGAGTATGGAAA, -0.468. As to ATCGAAAGGTCGAGGTGAGTGTAGAGAAAGGGAA, the PBM binding z-score came out at 3.21. On to TCTAGTTGGTCACGGAGGTCGCACACGACGGGTA, for which the PBM binding z-score was found to be 4.06.

Regarding TAGGCTAGGTCATTGGGCCAGTATAGTACGCATC, the PBM binding z-score worked out at 2.03. With CAGCCTAGGTCAGGGCCAGTAAAGGAGGAACGTT, the PBM binding z-score was determined as 0.0313.

TAGCCTCGGTCATGGGCCAGTATACCACGCGAAC registered a PBM binding z-score of -0.162.

With CCTACTGGGACAAAGGTCATTGATTCCAATGCTC, the PBM binding z-score amounted to 4.67.

With CGTCAAAGTTCATCTAAGGTAACGTAAAGCACGC, the PBM binding z-score worked out at 5.24.
